Compounds with a hit are over-represented: about 8% of the library has one in this group of screens.
TSHR antagonist: Antagonists of the Thyroid Stimulating Hormone Receptor: HTS campaign; TSHR-expressing cells, TSH-stimulated cAMP HTRF, 2 h; hits give low values; Thyrotropin receptor (Homo sapiens), P16473; 330,000 tested, 0.2% active; activity change, negative = inhibition, % at 11.5 µM;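 active = activity change below a set negative limit, meaning inhibition stronger than a set level, cut at about -70% in these data; inconclusive = activity change between two set negative limits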; also: % is scaled to controls: 0 for no effect and ±100 for the full control effect
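Cell-based HTRF cAMP assay; TSHR cells + compound, TSH EC80 (4nM final), 2 h, 37 deg C. Lysis with anti-cAMP cryptate and cAMP-d2, 30 min RT, read 665/620 nm.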
FBPA coupling cs: qHTS Assay for Inhibitors of Fructose-1,6-bisphosphate Aldolase from Giardia Lamblia: Coupling assay counterscreen; coupling enzyme system counterscreen, AmpLite Red fluorescence; activity change, negative = inhibition, % at 58.2 µM, hits read low; 290,000 tested, 0.67% active; AID 2472, 2010; in the data active = activity change below about -30%; also: % is scaled to controls: 0 for no effect and ±100 for the full control effect
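Fluorescence at 525 nm excitation and 598 nm emission measured inhibition of the coupled detection system without aldolase. Compounds (at 57.5 uM final) were preincubated 10 min at room temperature with coupling enzyme reagent before a 20 min substrate/AmpLite Red step.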
ELG1 repair inh: qHTS screen for small molecules that inhibit ELG1-dependent DNA repair in human embryonic kidney (HEK293T) cells expressing luciferase-tagged ELG1; HEK293T ELG1-luciferase reporter, luminescence, 16 h; DNA damage induced by 5-fluorouridine; Potency, µM (highest dose often 46.1 µM), inactives show at the highest dose activity change, negative = inhibition, most hits filed as inhibitors; 330,000 tested, 2.3% active; AID 504467, 2011; active = well fitted curve in the direction sought with a large enough effect; inconclusive = small, poorly fitted or top-dose-only effect, or another doubt; inactive = no such curve, though single readings can be large; an effect the other way counts as inactive or inconclusive; also: potency is read from the fitted curve at half-maximal effect; % is scaled to controls: 0 for no effect and ±100 for the full control effect; nearly all actives have a fitted effect of over 55% in size
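HEK293T cells expressing luciferase-tagged ELG1 (2,000/well) received 5-Fluorouridine plus compound or DMSO for 16 hr at 37 °C. Luciferase was read by ONE-Glo luminescence after 30 min at room temperature.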
Gal4-VP16 FLuc: VP16 counterscreen qHTS for inhibitors of ROR gamma transcriptional activity; Drosophila S2 Gal4-VP16 UAS-luciferase, luminescence, 20 h; Potency, µM (top dose mostly 53.6 µM), for the others: at the highest dose activity, negative = inhibition, actives largely listed as inhibitors; 310,000 tested, 3.5% active; AID 2546, 2010; active = well fitted curve in the direction sought with a large enough effect; inconclusive = small, poorly fitted or top-dose-only effect, or another doubt; inactive = no such curve, though single readings can be large; an effect the other way counts as inactive or inconclusive;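 also: Gal4-VP16 expression switched on by copper sulfate through the metallothionein promoter; potency is read from the fitted curve at half-maximal effect; % is scaled to controls: 0 for no effect and ±100 for the full control effect; nearly all actives have a fitted effect of over 50% in size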
RORg inh: qHTS for inhibitors of ROR gamma transcriptional activity; Nuclear receptor ROR-gamma (Mus musculus), P51450; Drosophila S2 Gal4-RORgamma UAS-luciferase reporter, 20 h; Potency, µM (doses to about 53.6 µM), for the others: at the highest dose activity change, negative = inhibition, hits mostly inhibitors; 310,000 tested, 5.4% active; active = well fitted curve in the direction sought with a large enough effect; inconclusive = small, poorly fitted or top-dose-only effect, or another doubt; inactive = no such curve, though single readings can be large; an effect the other way counts as inactive or inconclusive; also: potency is read from the fitted curve at half-maximal effect; % is scaled to controls: 0 for no effect and ±100 for the full control effect; nearly all actives have a fitted effect of over 60% in size
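A Gal4/UAS one-hybrid system in insect cells: metallothionein-promoter Gal4–ROR gamma fusion plus Photinus luciferase reporter. Copper sulfate 700 uM final, 20 hr ambient incubation, luminescent detection after 10 min with reagent.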
CASP1 redox cat: Concentration-Response Counterscreen for Redox Active Inhibitors of Caspase-1: Catalase | shares compounds with FBPA coupling cs | caspase-1 Ac-WEHD-AFC fluorescence rate, catalase buffer | Potency, µM (doses to about 57.5 µM), for the others: at the highest dose activity change, negative = inhibition, usual class: inhibitors | 30 tested, under 10 active
Casp1 confirm: Confirmation Concentration-Response Assay for Allosteric/Competitive Inhibitors of Caspase-1; 60 tested, 20% active; shares compounds with FBPA coupling cs; Potency, µM (doses to about 57.5 µM), for inactives: at the highest dose activity change, negative = inhibition, most hits filed as inhibitors; purified caspase-1, fluorogenic substrate cleavage
Casp7 confirm: Confirmation Concentration-Response Assay for Allosteric/Competitive Inhibitors of Caspase-7 | shares compounds with FBPA coupling cs | recombinant caspase-7, fluorogenic substrate cleavage | Potency, µM (titrated, usually from 57.5 µM), for the others: at the top dose activity change, negative = inhibition, usual class: inhibitors | 60 tested, under 10 active; active = well fitted inhibition curve with a large enough effect in the main read-out, with a control signal flat, not every such curve was filed as active; inconclusive = small, poorly fitted or top-dose-only effect, or a change in a side signal; inactive = no such curve, though single readings can be large or run the other way
Casp7 cysteine: Concentration-Response Counterscreen for Redox Active Inhibitors of Caspase-7: Cysteine | shares compounds with FBPA coupling cs | caspase-7 enzyme with cysteine, fluorogenic substrate, redox counterscreen | Potency, µM (top dose mostly 57.5 µM), inactives show at the highest dose activity change, negative = inhibition, usual class: inhibitors | 60 tested, under 10 active | AID 908, 2007
Casp7 catalase: Concentration-Response Counterscreen for Redox Active Inhibitors of Caspase-7: Catalase. Caspase-7 Ac-DEVD-AFC fluorescence rate, catalase buffer. AID 909, 2007. 30 tested, under 10 active. shares compounds with FBPA coupling cs. Potency, µM (top dose mostly 57.5 µM), inactives show at the highest dose activity, negative = inhibition, usual class: inhibitors
CASP1 redox cys: Concentration-Response Counterscreen for Redox Active Inhibitors of Caspase-1: Cysteine | shares compounds with FBPA coupling cs | recombinant caspase-1, fluorogenic substrate, cysteine buffer | Potency, µM (doses to about 57.5 µM), for inactives: top-dose activity change, negative = inhibition, most hits filed as inhibitors | 60 tested, under 10 active | AID 929, 2007
Numbers without * were called inactive; ? = inconclusive; . = no result given. Unless noted, calls follow the shape of the dose curve; as a rule, active = well fitted inhibition curve with a large enough effect in the main read-out, with a control signal flat; inconclusive = small, poorly fitted or top-dose-only effect, or a change in a side signal; inactive = no such curve, though single readings can be large or run the other way.

SMILES | TSHR antagonist | FBPA coupling cs | ELG1 repair inh | Gal4-VP16 FLuc | RORg inh | others
O=C1C=CC(=O)c2c1ccc1c2ccc2ccccc21 | . | -28 | . | ? | ?
Cc1cc(C)c(-n2c(O)c(/C=N/NC(=O)c3ccncc3)c(=O)[nH]c2=O)c(C)c1 | -6 | 0 | 0% | 7% | -22%
COC(C)(C)C | . | . | . | -12% | 2%
CCC(C)NC(=O)c1c(N)n(Cc2ccc3c(c2)OCO3)c2nc3ccccc3nc12 (stereo not given) | 13 | -37* | ? | -23% | ?
COc1cc2c(cc1O)-c1c(O)c(OC)cc3c1[C@H](C2)N(C)CC3 | . | -28 | . | -3% | -37% | Casp1 confirm=-14%;Casp7 confirm=-5%;Casp7 cysteine=-6%;CASP1 redox cys=3%
C=C(C)CN1CC[C@@]23c4c5ccc(O)c4O[C@H]2c2[nH]c4ccccc4c2C[C@]3(O)[C@@H]1C5 | . | 1 | . | 28µM* | -39%
COC1C=CC23c4cc5c(cc4CN(CC2O)C3C1)OCO5 (stereo not given) | . | -2 | . | 1.3µM* | 3.2µM*
OC[C@@H]1[C@@H](O)[C@H](O)[C@H]2[C@@H](O)CCN21 | . | 1 | . | -20% | -14%
O=[N+]([O-])c1ccc(Sc2nc3ccccc3o2)c([N+](=O)[O-])c1 | -71* | -8 | ? | 3% | ?
C[C@]12Cc3cn4c(nc3C=C1CC[C@H]1[C@@H]2CC[C@@]2(C)[C@H]1CC[C@@]2(O)C#N)nc1ccccc14 | . | . | . | . | . | Casp1 confirm=?;Casp7 confirm=?;Casp7 cysteine=?;CASP1 redox cys=?
O=C(O)COc1nc(Cl)c(Cl)cc1Cl | . | -3 | . | 5% | 19%
CCC1CN2CCC1CC2C(O)c1ccnc2ccc(OC)cc12 (stereo not given) | . | 3 | . | -3% | 10%
ClP(Cl)(Cl)(Cl)Cl | . | . | . | 4% | -26%
Cn1ncnc2c(=O)n(C)c(=O)nc1-2 | -4 | -94* | 6.5µM* | 0.63µM* | 0.04µM* | CASP1 redox cat=1.1µM*;Casp1 confirm=2µM*;Casp7 confirm=4µM*;Casp7 cysteine=-17%;Casp7 catalase=?;CASP1 redox cys=-15%

Compound activity (PubChem)
